Screening results from PubChem BioAssay.
MITF inh: blocks human microphthalmia-associated transcription factor | inhibition, % at 2.6 µM | O75030 | AID 1259374 | 0.91% of 650,000 active | AlphaScreen MITF homodimerization, bead proximity signal; in the data active = inhibition above about 50%;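 also: 0% = vehicle wells with protein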
FBW7 act: human FBW7 E3 ligase activation, primary screen; 0.13% of 650,000 active; AID 1259310; Q969H0; AlphaScreen FBW7–phospho-cyclin E peptide binding, activator screen; normalized activity (activation), % at 26.1 µM; in the data active = normalized activity above about 1.9%;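 also: purified mutant Fbw7 with reduced substrate affinity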
TEAD-YAP block: TEAD-YAP interaction inhibition. HEK-TIYL cells, TEAD-Gal4/YAP UAS-luciferase luminescence. inhibition, % at 9.12 µM. 1.4% of 640,000 active. AID 1259422; in the data active = inhibition above about 32%;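 also: 0% = median of test compound wells and 100% = reference inhibitor wells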
GPR151 activ: activators of human GPR151. PathHunter beta-arrestin GPR151 cells, luminescence. Q8TDV0. 1% of 650,000 active. activation, % at 11.2 µM; in the data active = activation above about 4.9%;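 also: 0% = median of compound wells and 100% = cells with positive control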
Target sequence (Q8TDV0 whole entry, looked up): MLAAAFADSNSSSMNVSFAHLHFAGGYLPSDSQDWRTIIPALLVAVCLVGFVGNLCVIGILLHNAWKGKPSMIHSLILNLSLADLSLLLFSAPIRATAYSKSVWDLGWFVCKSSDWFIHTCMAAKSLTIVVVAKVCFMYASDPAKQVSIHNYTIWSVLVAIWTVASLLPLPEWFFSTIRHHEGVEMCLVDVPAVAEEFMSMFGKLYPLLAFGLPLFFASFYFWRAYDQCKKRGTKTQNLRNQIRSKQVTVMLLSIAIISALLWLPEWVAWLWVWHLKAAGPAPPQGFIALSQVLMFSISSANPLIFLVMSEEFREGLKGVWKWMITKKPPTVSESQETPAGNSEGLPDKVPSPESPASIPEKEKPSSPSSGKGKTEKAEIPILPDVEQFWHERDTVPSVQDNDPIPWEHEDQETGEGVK
GPR151 conf act: confirmation of human GPR151 activators | shares compounds with GPR151 activ | AID 1508609 | activation, % at 11.2 µM | 6,700 tested, under 10 active | GPR151 PathHunter beta-arrestin cells, luminescence, 90 min; % of EA-reagent control over plate median;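 active = mean percent activation across replicates above the confirmation screen cutoff of 4.91%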
GPR119 counter: counter-screen for GPR151 activators: effect on human GPR119. shares compounds with GPR151 activ. GPR119 PathHunter beta-arrestin cells, luminescence, 90 min; 0 = compound-well median, 100 = enzyme-acceptor control. 0.3% of 6,700 active. activation, % at 11.2 µM;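 active = mean percent activation in the counterscreen above 29.09%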;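 also: counterscreen on off-target GPR119 to flag nonselective hits from the GPR151 activator screen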
An asterisk follows results filed as active; / = no result shown. Rows were chosen to be rich in hits. Some 3.5% of all compounds tested hit in one or more screens of this group.

SMILES	MITF inh	FBW7 act	TEAD-YAP block	GPR151 activ	GPR151 conf act	GPR119 counter
Cc1ccccc1N/C(N)=N/c1nc(C(F)(F)F)cc(=O)[nH]1	11	0	4	8.2*	1	8
CCOc1ccc(C(=O)C(C)Sc2nc(C)cc(=O)[nH]2)cc1 (stereo unspecified)	-2	0	-7	5.1*	1	9
O=C(NCCCN1CCOCC1)/C(=C/c1ccc(-c2cccc(C(F)(F)F)c2)o1)NC(=O)c1ccc(Cl)cc1	-4	0	-5	9.4*	2	24
COc1ccc(CCn2c(C)c3c(=O)n(-c4nc5ccccc5s4)[nH]c3cc2=O)cc1	25	0	2	1	/	/
CC1CC=C2C(C#N)=C(N)C(C#N)(C#N)C(c3cccc(Cl)c3)C2C1 (stereo unspecified)	-2	0	0	1	/	/
CN(C)C(NC(=O)Cc1ccccc1)C(Cl)(Cl)Cl (stereo unspecified)	27	0	-3	6.0*	-1	-8
O=C(Cc1ccc(F)cc1)NCC(c1ccsc1)N1CCCCCC1 (stereo unspecified)	-3	0	-10	6.9*	0	-7
CC(C)(C)n1nc2c(c1NC(=O)c1cc(Cl)ccc1Cl)CSC2	4	0	3	-1	/	/
COc1ccc(/C=C(\C#N)C(=O)NCc2cccnc2)cc1OC	-2	0	-9	6.0*	0	7
O=C(CCCCCn1c(=S)[nH]c2cc3c(cc2c1=O)OCO3)NCc1cccnc1	0	0	-5	5.9*	2	6
CCOC(=O)CNC(=O)CSc1nnc(NC(=O)C(C)(C)C)s1	-1	0	10	5.2*	1	16
CCCCNC(=O)c1cc(S(=O)(=O)N2CCOCC2)ccc1Sc1ccc(Br)cc1	2	0	0	0	/	/
CC(=O)NC1=NN(C(C)=O)C2(S1)C(=O)N(C(C)=O)c1ccc(Cl)cc12 (stereo unspecified)	0	0	4	1	/	/
Cc1ccc(CCC(=O)Nc2ccc([N+](=O)[O-])cc2Cl)o1	5	0	4	5.2*	-1	-8
CCC1CCCCN1CCCNC(=O)C(CCSC)NC(=O)C1CCC(C)CC1 (stereo unspecified)	17	0	0	0	/	/
CN1CCN(C(=O)c2ccc([N+](=O)[O-])o2)CC1	-5	0	2	-1	/	/
CC(C)C(=O)Nc1cccc(NC(=O)c2cccc(Br)c2)c1	-8	0	-6	0	/	/
Oc1ccc(-c2nc3cc4sc(-c5ccc(O)cc5)nc4cc3s2)cc1	7	0	12	0	/	/
Cc1ccc(CN2CCNC(=O)C2CC(=O)NCc2cc(C(F)(F)F)ccc2F)cc1 (stereo unspecified)	0	0	-3	6.5*	0	5
COCCn1c(C(CNc2cccc(C)c2)CC(=O)O)nc2ccccc21 (stereo unspecified)	-9	0	-14	1	/	/
O=C1C2CC=C(Cl)CC2C(=O)N1CCCCN1CCN(CCCCN2C(=O)C3CC=C(Cl)CC3C2=O)CC1 (stereo unspecified)	-1	0	10	-1	/	/
Cc1nc(N2CCC(N3CCCN(c4ccccc4)CC3)CC2)nc2ccc(F)cc12	-1	0	-1	0	/	/
O=C(NCc1cccs1)c1ccc(N2CC3CC(C2)c2cccc(=O)n2C3)c(NC(=O)c2cccs2)c1 (stereo unspecified)	-3	0	-13	-1	/	/
O=C(COc1ccccc1F)N=C1N=C2C=CC(Cl)=CN2Cc2ccccc21	11	0	-26	-5	/	/
O=C(N/N=C/c1ccccc1)c1cnccn1	9	1	-40	-1	/	/
SMILES	MITF inh	FBW7 act	TEAD-YAP block	GPR151 activ	GPR151 conf act	GPR119 counter
O=[N+]([O-])c1cccc(-c2noc(C34CC5CC(CC(C5)C3)C4)n2)c1	-9	0	1	2	/	/
CC(C)Oc1ccc(C(=O)Nc2sc3c(c2C#N)CCC3)cc1	8	0	1	-1	/	/
C1CCN(c2nc3nonc3nc2NC2CCOCC2)CC1	5	0	8	0	/	/
CC(C)(C)c1nc(Cc2ccc([N+](=O)[O-])cc2)no1	-1	0	0	8.6*	-1	2
O=C(NC1CC1)c1cnc(NCCCN2CCCC2=O)s1	3	0	2	6.0*	0	-5
CC(CC(=O)Nc1ccc(I)cc1)Cc1ccc(Cl)cc1 (stereo unspecified)	5	0	-7	-1	/	/
COc1ccc(-c2nc(N)c3[nH]cnc3n2)cn1	-19	0	-11	-1	/	/
Cn1c(SCC(=O)NCCc2ccccc2)nnc1-c1ccncc1	5	0	5	6.1*	1	1
COC(=O)c1nsc(Cl)c1Cl	10	0	8	6.8*	0	-8
O=C(Nc1ccccn1)c1ccccc1Cl	-2	0	-21	6.0*	-1	-17
COc1ccc2nc(N3CCN(C(=O)C4CCCN4S(C)(=O)=O)CC3)sc2c1 (stereo unspecified)	-7	0	1	1	/	/
Oc1ccc(Br)c2ccc(/C=C/c3ccccc3)nc12	13	0	-23	0	/	/
Cc1ccc(NC(=O)CSc2nc3[nH]ncc3c(=O)n2-c2ccc(Br)cc2)cc1Cl	-7	0	22	7.5*	0	9
CCOC(=O)N1CCN(Cc2ccc3c(c2)CN(C(=O)CC(C)C(C)=O)CCO3)CC1 (stereo unspecified)	12	0	-3	0	/	/
Cc1ccc(-c2nc3ccccc3c(=O)n2NC(=O)c2ccco2)cc1C	-12	0	-1	5.4*	0	5
Cc1ccc(-c2nnc(N)s2)cc1C	1	0	-33	5.6*	-1	1
O=c1c2cnn(-c3ccccc3)c2ncn1C/C=C/c1ccccc1	3	0	1	8.3*	0	2
CC1CCN(C(=O)Nc2ccc(F)cc2)CC1	-5	0	-19	7.2*	0	-4
COc1cccc(CCN2C(=O)CCC2CCNCc2cccc(F)c2)c1 (stereo unspecified)	1	0	5	5.1*	0	6
COC(=O)c1ccc(/C=N/NC(=O)COc2ccc(C)cc2Br)cc1	4	0	4	0	/	/
COc1ccc(OC)c(NC(=O)c2ccccc2C(F)(F)F)c1	-5	0	6	6.6*	1	-2
CC(C)C(NS(C)(=O)=O)c1nnc2n1CCN(Cc1ccco1)CC2 (stereo unspecified)	10	0	-3	1	/	/
